Compound activity deposited in PubChem by National Center for Advancing Translational Sciences (NCATS).
Shown are actives, neighbours in structure and some others; about 3.2% of the full set was active somewhere.
GLP-1R inv ag – qHTS of GLP-1 Receptor Inverse Agonists (Inhibition Mode). actives 1.6% (n = 410,000). Potency, µM (titrated, usually from 38.3 µM), usual class: inhibitors. HEK293 GLP-1R CRE-luciferase, luminescence, 24 h; GLP-1R form is constitutively active; note: nearly all actives have a fitted effect of over 55% in size
Target sequence (P43220 whole entry, looked up): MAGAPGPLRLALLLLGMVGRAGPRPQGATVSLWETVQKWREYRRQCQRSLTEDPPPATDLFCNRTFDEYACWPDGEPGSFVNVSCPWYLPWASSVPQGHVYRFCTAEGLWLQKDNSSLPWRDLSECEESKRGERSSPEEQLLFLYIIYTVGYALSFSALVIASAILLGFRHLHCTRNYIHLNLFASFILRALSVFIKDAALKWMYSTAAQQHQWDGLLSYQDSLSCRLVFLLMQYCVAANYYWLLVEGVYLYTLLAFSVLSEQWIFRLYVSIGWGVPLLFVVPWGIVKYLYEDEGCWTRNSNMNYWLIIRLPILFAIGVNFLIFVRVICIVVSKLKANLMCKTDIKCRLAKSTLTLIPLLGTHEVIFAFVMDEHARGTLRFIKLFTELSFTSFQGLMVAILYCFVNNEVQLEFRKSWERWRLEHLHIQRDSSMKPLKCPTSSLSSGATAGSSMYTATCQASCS
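Assay principle: reduced luminescence from a cAMP-responsive reporter in HEK293 cells co-expressing a constitutively active GLP-1R. Conditions: 24 hr compound incubation, 37 deg C, 5% CO2.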
ClpP mod – qHTS Assay for Activators of ClpP; actives 1.9% (n = 340,000); purified B. subtilis ClpP, FRET peptide cleavage, 20 min; Potency, µM (doses to about 57.5 µM); active = well fitted falling curve with a large enough effect; inconclusive = small, poorly fitted or top-dose-only effect; inactive = no such curve, though single readings can be large or run the other way; note: the source files actives as falling curves though it sought activators and does not explain the sign; nearly all actives have a fitted effect of over 65% in size
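Purified B. subtilis ClpP, 10 microg/mL final in Tris/HCl pH8 with KCl, BSA, glycerol and Tween-20, cleaved an Abz/nitrotyrosine-quenched decapeptide. Fluorescence (ex 320, em 430) was read at 0 and 20 min at room temperature. Delta was normalized to 5.8 microM ADEP and DMSO/no-enzyme controls.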
GLP1R cytotox – qHTS of GLP-1 Receptor Inverse Agonists: Cytotox Screen | actives 0.13% (n = 410,000) | AID 624418, 2012 | Potency, µM (series often up to 38.3 µM), actives largely listed as inhibitors | HEK293 cAMP-luciferase reporter cells, luminescence, 24 h;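 note: loss of luciferase light is scored as toxicity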
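Compound-treated cells are incubated 24 hr at 37 deg C under 5% CO2 after a 12 hour attachment period, then luciferase detection reagent is added and luminescence is measured following 12 min at room temperature; lowered signal indicates toxicity.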
GLP1R ag – qHTS of GLP-1 Receptor Agonists. actives 0.007% (n = 380,000). Potency, µM (highest dose often 45.6 µM), usual class: activators. AID 624172, 2012. HEK293 GLP-1R CRE-luciferase, luminescence, 4-6 h; cells express a hypersensitive GLP-1R form
Large screens that a line does not name were inactive. Unless noted, calls come from the whole dose curve; as a rule, active = well fitted curve in the direction sought with a large enough effect; inconclusive = small, poorly fitted or top-dose-only effect, or another doubt; inactive = no such curve, though single readings can be large; an effect the other way counts as inactive or inconclusive.

Cc1ccn2c(NC3CCCCC3)c(-c3cccc(-c4cccc(Cl)c4)c3)nc2c1	GLP-1R inv ag 4µM, GLP1R cytotox inconclusive
O=C(c1ccc2c(c1)N(Cc1cccc(Cl)c1)C(=O)c1ccccc1S2(=O)=O)N1CCN(c2cccc(C(F)(F)F)c2)CC1	none (no result: GLP1R ag)
O=C(Nc1ccccc1F)c1cnn2c1NC(=C1CC1)C=C2C(F)F	none (no result: GLP-1R inv ag, GLP1R cytotox, GLP1R ag)
CN(C)c1ccc(/C=C2\C=Cc3ccccc32)c(Cl)c1	none (no result: GLP-1R inv ag, GLP1R cytotox, GLP1R ag)
COc1ccccc1CCC(=O)O	none (no result: GLP-1R inv ag, GLP1R cytotox, GLP1R ag)
O=C(NC1CCCCCC1)c1ccc2nc3cc(Cl)ccc3c(=O)n2c1	ClpP mod 25.1µM
COc1ccc(C(=O)OCC(N)=O)cc1[N+](=O)[O-]	ClpP mod 28µM
O=C(CNC(=S)NC(=O)c1ccc(Cl)cc1)c1ccccc1	ClpP mod 28µM
COc1cc2[nH]c(=O)n(CCC(=O)N3CCc4ccccc4C3)c(=O)c2cc1OC	ClpP mod 28µM
CCOC(=O)N1CCN(C(=O)COc2ccc3c(c2)C(=O)CC2(CCN(C(C)=O)CC2)O3)CC1	ClpP mod 16µM
CC(=O)c1ccc(NC(=O)COCc2cc(-c3ccc(F)cc3)on2)cc1	none (no result: GLP1R ag)
CCOc1ccc2nc(C)cc(C(=O)O)c2c1	ClpP mod 3.16µM
NCCCNC(=O)c1cc2ccccc2[nH]1	ClpP mod 25µM
COC(=O)c1ccc(C2SCC(=O)N2Cc2ccccc2)cc1 (centres undefined)	none
CCOC(=O)C1(Cc2cccc(Cl)c2)CCCN(C(=O)c2cc(C)[nH]n2)C1 (centres undefined)	ClpP mod 28µM
CCN(CC)CCNC(=O)c1ccc(NC(=O)c2cccc(S(=O)(=O)N3c4ccccc4CC3C)c2)cc1 (centres undefined)	GLP-1R inv ag 5.62µM, GLP1R cytotox inconclusive
COc1ccccc1NC(=O)C1CCC(CNS(=O)(=O)c2ccc3c(c2)CC(C)N3C(C)=O)CC1 (centres undefined)	GLP-1R inv ag inconclusive (no result: GLP1R ag)
COc1cc(C(=O)Nc2ccc(-c3nc4cc(C)ccc4o3)c(O)c2)cc(OC)c1OC	GLP-1R inv ag inconclusive, ClpP mod 28.2µM
Cc1cccc(NC(=O)c2ccc(N(Cc3ccccc3)S(C)(=O)=O)cc2)c1	none (no result: GLP1R ag)
Cc1ccc(-n2nnnc2CNC(=O)c2ccccc2S(C)(=O)=O)cc1C	none (no result: GLP1R ag)
COc1ccc(C)cc1NC(C)C(=O)c1c[nH]c2ccccc12 (centres undefined)	none (no result: GLP-1R inv ag, GLP1R cytotox, GLP1R ag)
CCn1c2ccccc2c2cc(C3C(C#N)=C(C)NC(C)=C3C#N)ccc21	GLP-1R inv ag inconclusive, ClpP mod 16µM
COCCCn1c(C(=O)N2CCOCC2)cc2c(=O)n3cccc(C)c3nc21	ClpP mod 28µM
CCN(CC(=O)NC1CCS(=O)(=O)C1)S(=O)(=O)c1ccc(C)c(C)c1 (centres undefined)	none
COc1ccccc1CNC(=O)CCC1N=C2c3ccccc3N=C(SCC(=O)NCCc3ccc(OC)c(OC)c3)N2C1=O (centres undefined)	none (no result: GLP1R ag)
O=C(NCc1ccccc1Cl)c1ccc(CS(=O)(=O)c2ccc(Br)cc2)o1	GLP-1R inv ag 10µM (no result: GLP1R ag)
CCOC(=O)Cn1c(C)c(Br)c(COC)c(C#N)c1=O	GLP-1R inv ag inconclusive (no result: ClpP mod)
O=C(c1ccc(CS(=O)Cc2ccc(Cl)cc2)o1)N1CCN(c2cccc(Cl)c2)CC1 (centres undefined)	GLP-1R inv ag inconclusive
CCc1ccc(OCC(=O)Nc2cc(-c3nc4cc(C)ccc4o3)ccc2C)cc1	ClpP mod 4µM
COc1cc(SC)ccc1C(=O)N(CC(=O)Nc1ccccc1Br)Cc1ccco1	GLP-1R inv ag 10µM (no result: ClpP mod)
Cc1cc(N2CCN(Cc3ccccc3)CC2)n2nc(C)c(-c3ccccc3)c2n1	ClpP mod 31.6µM
CCc1c(C)c(C#N)c2nc3ccccc3n2c1Nc1cccc(C(F)(F)F)c1	none (no result: GLP1R ag)
CCN(CC)CCCN(Cc1cc2cc3c(cc2[nH]c1=O)OCCO3)C(=O)Nc1ccc(F)cc1	ClpP mod 28µM
CCC1CCc2sc(C(=O)NCC(c3ccccc3OC)N3CCCC3)cc2C1 (centres undefined)	GLP-1R inv ag 5µM, GLP1R cytotox inconclusive
CC(C)(C)OC(=O)N(CCc1ccccc1)Cc1cccc(OCc2cccc(NC(=O)c3ccccc3)c2)c1	GLP-1R inv ag 10µM, ClpP mod inconclusive
Cc1cc(NS(=O)(=O)c2ccc(N)cc2)nc(C)n1	none (no result: GLP-1R inv ag, ClpP mod, GLP1R cytotox)
COc1ccc(CCNc2ncnc3c2cnn3-c2ccc(C)c(Cl)c2)cc1	none (no result: GLP1R ag)
